Measured values taken from PubChem BioAssay (NCATS).
Results filed as inconclusive are left out. Activity calls are given as the source filed them. The call rests on the fitted dose curve; in most records, active means well fitted cell-killing curve with a large enough effect; inconclusive means small, poorly fitted or top-dose-only effect, or effect the other way; inactive means flat fitted curve, though single readings scatter.

Columns and labels:
Assay in all cases: Primary qHTS to identify gynecologic anti-cancer compounds using libraries of approved drugs and bioactive compounds (AID 1345084); further: nearly all actives have a fitted effect of over 55% in size
[1] = tested on: C33A; conditions: Gynecologic cancer cell panel viability, ATPlite luminescence, 48 h; series mostly up to 57.5 µM
Procedure, shortened: (§1)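 Cells, 1,000 per well, plated 16 h, then exposed 48 h at 37 C to compounds. Viability by ATPlite luminescence after 15 min at room temperature.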

[2] = tested on: CAOV3; conditions: Gynecologic cancer cell panel viability, ATPlite luminescence, 48 h; series mostly up to 57.5 µM
Procedure, shortened: as §1

[3] = tested on: CASKI; conditions: Gynecologic cancer cell panel viability, ATPlite luminescence, 48 h; series mostly up to 57.5 µM
Procedure, shortened: as §1

[4] = tested on: Es-2; conditions: Gynecologic cancer cell panel viability, ATPlite luminescence, 48 h; series mostly up to 57.5 µM
Procedure, shortened: as §1

[5] = tested on: HeLa; conditions: Gynecologic cancer cell panel viability, ATPlite luminescence, 48 h; series mostly up to 57.5 µM
Procedure, shortened: as §1

[6] = tested on: JEG-3; conditions: Gynecologic cancer cell panel viability, ATPlite luminescence, 48 h; series mostly up to 57.5 µM
Procedure, shortened: as §1

[7] = tested on: OV90; conditions: Gynecologic cancer cell panel viability, ATPlite luminescence, 48 h; series mostly up to 57.5 µM
Procedure, shortened: as §1

[8] = tested on: PA-1; conditions: Gynecologic cancer cell panel viability, ATPlite luminescence, 48 h; series mostly up to 57.5 µM
Procedure, shortened: as §1

[9] = tested on: Hek293T; conditions: Gynecologic cancer cell panel viability, ATPlite luminescence, 48 h, control line for the selectivity index; series mostly up to 57.5 µM
Procedure, shortened: as §1

Measured: Potency
Potency means the concentration at half of the fitted maximal effect.

CC(C)OC(=O)N1CCC(Oc2ncnc3c2cnn3-c2ccc(S(C)(=O)=O)cc2F)CC1
not listed: [9]
inactive: all other assays above

NC(=O)C1=CC2C3C=CC2C(OC3=O)O1 (stereo not given)
not listed: [6]
inactive: all other assays above

C[C@@H]1CCCN1CCc1cc2cc(-c3ccc(C#N)cc3)ccc2o1
not listed: [7] | [8] | [9]
inactive: all other assays above

C=C1/C(=C/C=C2\CCC[C@]3(C)[C@@H]([C@@H](C)OCCC(O)(CC)CC)CC[C@@H]23)C[C@@H](O)C[C@@H]1O
not listed: [6] | [9]
inactive: all other assays above

CCCc1ccc(OCC(=O)N(Cc2nc(-c3cccnc3)no2)C(C)C)cc1
not listed: [9]
inactive: all other assays above

CC1=C(c2ccc(NC(=O)c3c(F)cccc3F)cc2)CN(c2nccs2)CC1
not listed: [6] | [7]
inactive: all other assays above

CC(C)c1cccc(C(C)C)c1NC(=O)Nc1ccc(Sc2ccc([N+](=O)[O-])cc2)cc1
not listed: [9]
inactive: all other assays above

C=C1CC[C@@H](O)[C@]2(C)C[C@H]3OC(=O)C(=C)[C@H]3CC12 (stereo not given in full)
not listed: [9]
inactive: all other assays above

O=C(NCCCNc1nc(Nc2cccc(CN3CCOCC3)c2)ncc1C1CC1)C1CCC1
active: [2] 11.2 µM
not listed: [5] | [8]
inactive: all other assays above

C=C1C(=O)O[C@@H]2/C=C(/C)[C@@H](OC(C)=O)C/C=C(\C)C[C@@H](OC(=O)/C(=C/CO)CO)[C@@H]12
not listed: [4] | [9]
inactive: all other assays above

Cc1cc2c(F)c(Oc3ncnn4cc(OCC(C)OC(=O)C(C)N)c(C)c34)ccc2[nH]1 (stereo not given)
not listed: [5] | [6] | [9]
inactive: all other assays above
